Several values for one entry are separate records, joined by “and”; a condition that tells them apart may be missing. Equal entries are not always repeated. Results filed as inconclusive are left out. Where a structure was tested more than once in an assay, its records may differ in their call. Activity calls are given as the source filed them. The calls were made as follows, unless noted: active = hit-call score of the fitted dose curve at least 0.9, where 1 is the maximum; inconclusive = response in the unintended direction; inactive = score below 0.9.
Tests used:
[1] = system: Sodium/Iodide Symporter (NIS), SLC5A5 (gene 6528); assay: CPHEA_Stoker_NIS_Inhibition_RAIU: CPHEA's Radioactive Iodide Uptake (RAIU) Assay for Sodium/Iodide Symporter (NIS) Inhibition, Stoker and Laws Labs (AID 2283841)
In short: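 hNIS-HEK293T-EPA cells incubated 2 h at room temperature with compound (0.001–100 uM, 0.5% DMSO) and 329 pM final 125I in HBSS/10 mM HEPES, pH 7.4. Intracellular 125I counted; normalised to DMSO maximal uptake, triplicate, three biological replicates.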

[2] = CPHEA_Stoker_NIS_Cytotoxicity: Cytotoxicity Assessment for CPHEA's Radioactive Iodide Uptake (RAIU) Assay for Sodium/Iodide Symporter (NIS) Inhibition, Stoker and Laws Labs (AID 2283897);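 as to AC50: active means loss of ATP signal versus DMSO meaning cytotoxicity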
In short: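 hNIS-HEK293T-EPA cells, human NIS expressed in HEK293T, treated 2 h with chemicals (0.001–100 uM, 0.5% final DMSO). ATP content read by CellTiter-Glo luminescence; loss of signal analysed relative to DMSO.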

[3] = system: zebrafish Estrogen Receptor (ER2b), gene 317733; assay: ATG_zfER2b_XSP2: Attagene TRANS-FACTORIAL Multi-Species (XSP2) HepG2 Assay for zebrafish Estrogen Receptor (ER2b) (AID 2283823);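 also: fitted upward as reporter gain over DMSO so potency reflects activation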
In short: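 Reporter transcripts quantified by RT-PCR, fluorescent labelling and capillary electrophoresis after 24 h dosing of transfected HepG2 expressing zebrafish ER2b-GAL4 fusion. Medium contained 3 nM 6-alpha-fluorotestosterone plus 1.5 nM norgestrel; DMSO baseline.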

[4] = system: frog Estrogen Receptor (ER2), gene 100174814; assay: ATG_frER2_XSP2: Attagene TRANS-FACTORIAL Multi-Species (XSP2) HepG2 Assay for frog Estrogen Receptor (ER2) (AID 2283828)
In short: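 Cells were transfected with reporter constructs under GAL4-UAS control, dosed with chemicals for 24 h, then lysed for RNA; the frog ER2-driven reporter mRNA was quantified by capillary electrophoresis of labeled PCR fragments, with activity fitted upward from DMSO.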

[5] = molecular target: Peroxisome proliferator-activated receptor gamma (Homo sapiens) (UniProt P37231); assay: ATG_hPPARg_XSP2: Attagene TRANS-FACTORIAL Multi-Species (XSP2) HepG2 Assay for human Peroxisome Proliferator-activated Receptor gamma (PPARg) (AID 2283829);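 also: actives raise reporter mRNA above DMSO so AC50 reflects PPARg activation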
Peroxisome proliferator-activated receptor gamma (Homo sapiens), sequence (P37231 whole entry, looked up, the tested form may be a part): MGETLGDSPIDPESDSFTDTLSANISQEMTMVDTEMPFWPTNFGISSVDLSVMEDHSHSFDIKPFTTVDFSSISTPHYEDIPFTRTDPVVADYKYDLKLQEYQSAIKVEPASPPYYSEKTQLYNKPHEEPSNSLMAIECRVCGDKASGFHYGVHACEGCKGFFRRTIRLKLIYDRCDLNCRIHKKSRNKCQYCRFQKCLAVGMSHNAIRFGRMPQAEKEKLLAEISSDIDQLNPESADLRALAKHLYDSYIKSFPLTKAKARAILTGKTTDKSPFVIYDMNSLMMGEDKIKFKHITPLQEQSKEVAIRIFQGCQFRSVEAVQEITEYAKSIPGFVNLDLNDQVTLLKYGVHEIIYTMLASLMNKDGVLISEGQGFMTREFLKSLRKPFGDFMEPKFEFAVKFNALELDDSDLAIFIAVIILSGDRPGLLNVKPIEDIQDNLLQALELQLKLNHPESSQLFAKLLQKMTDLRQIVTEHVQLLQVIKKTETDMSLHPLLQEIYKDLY
In short: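 HepG2 cells transiently transfected with GAL4-UAS reporter units driven by chimeric NR-Gal4 proteins; androgen receptor stimulated with 3 nM 6-alpha-fluorotestosterone and 1.5 nM norgestrel. After 24 h, reporter mRNA quantified by RT-PCR and capillary electrophoresis versus DMSO.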

[6] = molecular target: zebrafish Thyroid Hormone Receptor alpha (TRa), thraa (gene 30670) (UniProt Q98867); assay: ATG_zfTRa_XSP2: Attagene TRANS-FACTORIAL Multi-Species (XSP1) HepG2 Assay for zebrafish Thyroid Hormone Receptor alpha (TRa) (AID 2283832);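 also: actives raise zebrafish TRa-Gal4 reporter transcript above DMSO baseline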
zebrafish Thyroid Hormone Receptor alpha (TRa), thraa (gene 30670), sequence (Q98867 whole entry, looked up, the tested form may be a part): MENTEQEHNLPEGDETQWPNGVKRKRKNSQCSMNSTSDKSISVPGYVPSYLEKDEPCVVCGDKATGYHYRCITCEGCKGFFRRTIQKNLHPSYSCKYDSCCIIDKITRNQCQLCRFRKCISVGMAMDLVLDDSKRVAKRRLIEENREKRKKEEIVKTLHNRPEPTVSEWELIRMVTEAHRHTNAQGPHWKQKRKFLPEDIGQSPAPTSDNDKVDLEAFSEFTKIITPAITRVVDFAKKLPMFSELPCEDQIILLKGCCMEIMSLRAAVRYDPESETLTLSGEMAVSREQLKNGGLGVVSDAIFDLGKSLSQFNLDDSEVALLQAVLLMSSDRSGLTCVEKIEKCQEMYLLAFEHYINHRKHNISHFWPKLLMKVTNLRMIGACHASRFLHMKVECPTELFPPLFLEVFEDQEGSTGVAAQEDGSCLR
In short: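 Readout is reporter mRNA induction, quantified by RT-PCR and capillary electrophoresis with fluorescent labelling, after 24 h compound exposure of transiently transfected HepG2 cells carrying NR-Gal4 chimera reporters. Activity fitted upward relative to DMSO.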

[7] = system: zebrafish Peroxisome Proliferator-activated Receptor gamma (PPARg), gene 557037; assay: ATG_zfPPARg_XSP2: Attagene TRANS-FACTORIAL Multi-Species (XSP2) HepG2 Assay for zebrafish Peroxisome Proliferator-activated Receptor gamma (PPARg) (AID 2283833);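 also: reporter mRNA from a zebrafish PPARg GAL4 chimera measured by RT-PCR and capillary electrophoresis; actives increase reporter signal over DMSO so AC50 reflects activation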
In short: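 HepG2 cells transiently transfected with multiplexed GAL4-UAS reporter units expressing chimeric NR-Gal4 receptors, dosed 24 h. Reporter mRNA quantified by RT-PCR, fluorescent labelling, HpaI digestion and capillary electrophoresis; gain of signal fitted against DMSO.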

[8] = system: turtle Thyroid Hormone Receptor, alpha (TRa), gene 101949057; assay: ATG_trTRa_XSP2: Attagene TRANS-FACTORIAL Multi-Species (XSP1) HepG2 Assay for turtle Thyroid Hormone Receptor, alpha (TRa) (AID 2283834);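 also: hits raise reporter mRNA over the DMSO baseline so AC50 marks activators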
In short: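 HepG2 cells transiently transfected with GAL4-UAS reporter units for chimeric turtle TRa-Gal4; mRNA measured 24 h after dosing by RT-PCR and capillary electrophoresis fluorescence, gain of signal fitted against DMSO.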

[9] = ATG_M_61_XSP2: Attagene TRANS-FACTORIAL Multi-Species (XSP2) HepG2 Assay for M61 Transcription Factor (Internal Marker) (AID 2283835; active = hit-call score of the fitted dose curve at least 0.9, where 1 is the maximum; inactive = score below 0.9;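 also: active means a rise in signal above the DMSO baseline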)
In short: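 Transient MRTU transfection of human HepG2; 24 h chemical dosing with 3 nM 6-alpha-fluorotestosterone + 1.5 nM norgestrel added for AR stimulation. RNA isolated, RT, PCR, FAM-labelled, HpaI cut, CE read. Positive direction vs DMSO.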

[10] = molecular target: zebrafish Thyroid Hormone Receptor beta (TRb), thrb (gene 30607) (UniProt Q9PVE4); assay: ATG_zfTRb_XSP2: Attagene TRANS-FACTORIAL Multi-Species (XSP1) HepG2 Assay for zebrafish Thyroid Hormone Receptor beta (TRb) (AID 2283836)
zebrafish Thyroid Hormone Receptor beta (TRb), thrb (gene 30607), sequence (Q9PVE4 whole entry, looked up): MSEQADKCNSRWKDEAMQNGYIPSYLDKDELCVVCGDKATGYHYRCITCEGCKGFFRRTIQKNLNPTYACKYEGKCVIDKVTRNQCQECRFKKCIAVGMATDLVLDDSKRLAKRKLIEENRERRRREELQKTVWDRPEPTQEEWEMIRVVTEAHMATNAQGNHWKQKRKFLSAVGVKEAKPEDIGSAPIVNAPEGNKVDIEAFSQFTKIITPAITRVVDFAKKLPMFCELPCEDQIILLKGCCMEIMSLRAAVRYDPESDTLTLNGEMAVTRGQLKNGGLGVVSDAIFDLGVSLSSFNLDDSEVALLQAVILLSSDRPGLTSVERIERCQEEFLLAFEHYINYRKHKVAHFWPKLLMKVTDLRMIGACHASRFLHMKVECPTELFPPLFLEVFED
In short: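 Reporter transcripts were measured by RT-PCR with fluorescent primer extension and capillary electrophoresis, 24 h after chemical dosing of transiently transfected HepG2 cells. Activity was scored as upward signal versus DMSO baseline.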

[11] = molecular target: frog Thyroid hormone Receptor alpha (TRa), thra-a (gene 397942) (UniProt P15204); assay: ATG_frTRa_XSP2: Attagene TRANS-FACTORIAL Multi-Species (XSP2) HepG2 Assay for frog Thyroid hormone Receptor alpha (TRa) (AID 2283839)
frog Thyroid hormone Receptor alpha (TRa), thra-a (gene 397942), sequence (P15204 whole entry, looked up, the tested form may be a part): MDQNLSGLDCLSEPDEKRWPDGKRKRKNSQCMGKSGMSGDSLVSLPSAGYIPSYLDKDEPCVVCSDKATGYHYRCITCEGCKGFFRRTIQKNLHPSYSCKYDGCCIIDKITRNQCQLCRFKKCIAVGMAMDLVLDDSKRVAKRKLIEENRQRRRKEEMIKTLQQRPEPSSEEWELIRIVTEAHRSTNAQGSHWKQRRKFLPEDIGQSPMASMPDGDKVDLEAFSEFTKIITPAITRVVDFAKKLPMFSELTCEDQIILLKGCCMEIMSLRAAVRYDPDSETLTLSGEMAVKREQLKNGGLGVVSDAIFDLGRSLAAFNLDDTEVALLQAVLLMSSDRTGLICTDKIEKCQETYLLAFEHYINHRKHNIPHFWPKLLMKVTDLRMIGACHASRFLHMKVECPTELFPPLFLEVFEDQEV
In short: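 HepG2 transiently transfected with multiplexed GAL4-UAS reporters driven by frog TRa-Gal4 chimeras; 24 h chemical exposure. Reporter mRNA quantified by RT-PCR, FAM labelling, HpaI digestion and capillary electrophoresis; gain of signal versus DMSO.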

[12] = molecular target: human Thyroid hormone Receptor beta (TRb), THRB (gene 7068) (UniProt P10828); assay: ATG_hTRb_XSP2: Attagene TRANS-FACTORIAL Multi-Species (XSP2) HepG2 Assay for human Thyroid hormone Receptor beta (TRb) (AID 2283840);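 also: actives raise reporter mRNA so potency reflects agonist-like gain of signal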
human Thyroid hormone Receptor beta (TRb), THRB (gene 7068), sequence (P10828 whole entry, looked up, the tested form may be a part): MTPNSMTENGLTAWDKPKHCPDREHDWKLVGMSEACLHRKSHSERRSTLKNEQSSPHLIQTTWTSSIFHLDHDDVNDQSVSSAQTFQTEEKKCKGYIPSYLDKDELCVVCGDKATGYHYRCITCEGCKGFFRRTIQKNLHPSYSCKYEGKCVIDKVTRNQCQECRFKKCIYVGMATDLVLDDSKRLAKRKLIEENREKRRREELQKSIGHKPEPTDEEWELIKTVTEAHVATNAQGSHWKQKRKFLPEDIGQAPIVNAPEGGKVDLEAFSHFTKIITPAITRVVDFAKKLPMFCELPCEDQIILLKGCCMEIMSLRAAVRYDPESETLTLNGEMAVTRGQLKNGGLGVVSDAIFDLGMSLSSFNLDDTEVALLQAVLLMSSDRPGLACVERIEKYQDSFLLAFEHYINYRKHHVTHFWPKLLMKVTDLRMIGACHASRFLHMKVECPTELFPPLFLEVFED
In short: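 HepG2 transiently transfected with a multi-species panel including a human TRb–Gal4 chimera driving Gal4-UAS reporters; medium contained 3 nM 6-alpha-fluorotestosterone and 1.5 nM norgestrel. 24 h dosing; RT-PCR/capillary electrophoresis readout; positive-direction fit vs DMSO.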

[13] = molecular target: Estrogen receptor (Homo sapiens) (UniProt P03372); assay: ATG_hERa_XSP2: Attagene TRANS-FACTORIAL Multi-Species (XSP2) HepG2 Assay for human Estrogen Receptor (ERa) (AID 2283827)
Estrogen receptor (Homo sapiens), sequence (P03372 whole entry, looked up, the tested form may be a part): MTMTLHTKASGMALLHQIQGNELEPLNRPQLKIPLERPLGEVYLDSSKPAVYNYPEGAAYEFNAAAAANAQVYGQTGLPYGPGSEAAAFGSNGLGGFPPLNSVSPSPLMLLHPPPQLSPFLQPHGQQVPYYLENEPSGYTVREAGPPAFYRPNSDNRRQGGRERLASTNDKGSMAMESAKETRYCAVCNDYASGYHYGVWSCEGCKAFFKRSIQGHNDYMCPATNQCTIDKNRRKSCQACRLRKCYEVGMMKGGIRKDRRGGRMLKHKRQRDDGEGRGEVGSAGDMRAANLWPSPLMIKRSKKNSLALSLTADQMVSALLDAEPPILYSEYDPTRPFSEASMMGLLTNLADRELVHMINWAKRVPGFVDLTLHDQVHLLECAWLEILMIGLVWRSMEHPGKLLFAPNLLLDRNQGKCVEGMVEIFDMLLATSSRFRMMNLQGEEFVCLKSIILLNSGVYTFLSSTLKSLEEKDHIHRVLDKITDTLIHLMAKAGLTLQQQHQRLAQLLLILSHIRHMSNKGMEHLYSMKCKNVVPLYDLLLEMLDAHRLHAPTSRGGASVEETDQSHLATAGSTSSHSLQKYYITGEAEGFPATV
In short: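 Trans-activation of exogenous human ERa-Gal4 chimera read in HepG2 as reporter transcript after 24 h exposure; medium included 3 nM 6-alpha-fluorotestosterone and 1.5 nM norgestrel. Quantified by RT-PCR with capillary electrophoresis, positive-direction fitting against DMSO.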

[14] = system: frog Androgen Receptor (AR), gene 399456; assay: ATG_frAR_XSP2: Attagene TRANS-FACTORIAL Multi-Species (XSP2) HepG2 Assay for frog Androgen Receptor (AR) (AID 2283824);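 also: reporter mRNA from GAL4-UAS units driven by Xenopus AR-Gal4 chimera; actives raise reporter signal above DMSO so AC50 reflects agonist-like induction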
In short: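 Reporter transcript induction, read by RT-PCR with fluorescent capillary electrophoresis, in human liver HepG2 cells carrying an exogenous Xenopus AR-Gal4 fusion and GAL4-driven reporters; chemical exposure 24 hours, activity scored upward against DMSO controls.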

[15] = system: zebrafish Androgen Receptor (AR), gene 100005148; assay: ATG_zfAR_XSP2: Attagene TRANS-FACTORIAL Multi-Species (XSP2) HepG2 Assay for zebrafish Androgen Receptor (AR) (AID 2283825);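 also: hits raise reporter mRNA above DMSO so AC50 reflects agonist-type gain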
In short: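 After 24 h compound exposure in medium with 3 nM 6-alpha-fluorotestosterone plus 1.5 nM norgestrel, HepG2 cells carrying zebrafish AR–GAL4 reporter constructs were assessed for reporter mRNA gain by RT-PCR and capillary electrophoresis.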

[16] = molecular target: human Thyroid hormone Receptor alpha (TRa), THRA (gene 7067) (UniProt P10827); assay: ATG_hTRa_XSP2: Attagene TRANS-FACTORIAL Multi-Species (XSP2) HepG2 Assay for human Thyroid hormone Receptor alpha (TRa) (AID 2283838)
human Thyroid hormone Receptor alpha (TRa), THRA (gene 7067), sequence (P10827 whole entry, looked up, the tested form may be a part): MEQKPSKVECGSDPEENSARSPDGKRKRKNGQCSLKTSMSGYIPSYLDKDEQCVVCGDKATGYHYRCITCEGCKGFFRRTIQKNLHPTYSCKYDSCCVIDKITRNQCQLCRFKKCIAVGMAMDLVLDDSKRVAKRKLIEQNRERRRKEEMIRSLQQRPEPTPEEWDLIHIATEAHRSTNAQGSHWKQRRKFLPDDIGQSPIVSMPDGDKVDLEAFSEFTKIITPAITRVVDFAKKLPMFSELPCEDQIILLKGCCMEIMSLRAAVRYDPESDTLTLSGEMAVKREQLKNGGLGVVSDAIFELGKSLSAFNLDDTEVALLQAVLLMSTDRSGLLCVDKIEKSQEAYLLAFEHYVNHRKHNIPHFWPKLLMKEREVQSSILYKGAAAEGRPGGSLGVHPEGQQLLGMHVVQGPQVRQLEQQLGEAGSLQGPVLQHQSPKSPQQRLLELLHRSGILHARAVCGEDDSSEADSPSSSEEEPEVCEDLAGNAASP
In short: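 Gain-of-signal in reporter mRNA, relative to DMSO, after 24 h dosing of transfected HepG2; quantitation by RT-PCR fragment analysis on capillary electrophoresis.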

[17] = ATG_M_19_XSP2: Attagene TRANS-FACTORIAL Multi-Species (XSP2) HepG2 Assay for M32 Transcription Factor (Internal Marker) (AID 2283822)
In short: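 Internal background marker in a multi-species nuclear receptor TRANS panel: transfected HepG2 cells exposed 24 h, with 3 nM 6-alpha-fluorotestosterone and 1.5 nM norgestrel present. Readout is RT-PCR of reporter transcripts resolved by capillary electrophoresis, gain-of-signal versus DMSO.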

[18] = ATG_XTT_Cytotoxicity_XSP2: Cytotoxicity Assessment in the Attagene TRANS-FACTORIAL Multi-Species (XSP2) HepG2 Assay (AID 2283837)
In short: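 XTT-based cell number read-out in human HepG2 liver cells carrying transfected reporter units, measured 24 h after chemical dosing. Activity is signal loss versus DMSO baseline.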

[19] = CEETOX_H295R_11DCORT_noMTC: CeeTox H295R High-throughput Steroidogenesis Assay for 11-Deoxycortisol (11DCORT), maximum tolerated concentration (MTC) filtered results only (AID 2283911; active = hit-call score of the fitted dose curve at least 0.9, where 1 is the maximum; inactive = score below 0.9); details: actives raise or lower the signal
In short: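 H295R cells were prestimulated 48 h with 10 uM forskolin, then exposed 48 h to chemical (0.1% DMSO final). 11-Deoxycortisol in the medium was measured by MTBE extraction and HPLC-MS/MS, with bidirectional fitting versus DMSO and no MTC filtering of concentrations.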

[20] = CEETOX_H295R_OHPREG_noMTC: CeeTox H295R High-throughput Steroidogenesis Assay for OH-Pregnenolone (OHPREG), maximum tolerated concentration (MTC) filtered results only (AID 2283912; active = hit-call score of the fitted dose curve at least 0.9, where 1 is the maximum; inactive = score below 0.9); details: actives raise or lower the signal
In short: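 H295R; 10 uM forskolin 48 h pre-stim; test cpd in DMSO (0.1% final) 48 h; media MTBE-extracted, HPLC-MS/MS for OH-pregnenolone; bidirectional fit vs DMSO; no MTC (MTT) filtering.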

Measured: AC50

O=C(O)c1ccccc1
inactive: [1] | [2]

CC(C)(c1ccc(O)cc1)c1ccc(O)cc1
inactive: [4] | [5] | [7] | [8] | [9] | [10] | [11] | [12] | [1] | [2]
active: [3] 2.08 µM | [6] 12.7 µM

N#CSCSc1nc2ccccc2s1
active: [1] 50 µM
inactive: [2]

CC(C)CCCCCCc1ccc(O)cc1
active: [3] 1.44 µM | [13] 768 nM | [4] 1.19 µM
inactive: [5] | [6] | [8] | [9] | [11] | [12] | [1] | [2]

CCOC(=O)NCCOc1ccc(Oc2ccccc2)cc1
active: [1] 40.2 µM | [2] 34 µM

C#C[C@]1(O)CC[C@H]2[C@@H]3CCC4=CC(=O)CC[C@@H]4[C@H]3CC[C@@]21CC
active: [3] 0.651 µM | [14] 0.208 µM | [13] 114 nM and 35.2 nM | [12] 1.44 µM
inactive: [3] | [15] | [4] | [5] | [6] | [7] | [8] | [9] | [10] | [16] | [11]

CCN(Cc1c(F)cccc1Cl)c1c([N+](=O)[O-])cc(C(F)(F)F)cc1[N+](=O)[O-]
active: [3] 10.2 µM and 4.04 µM | [13] 1.49 µM and 1.53 µM | [4] 10.1 µM and 2.8 µM
inactive: [17] | [5] | [6] | [7] | [8] | [10] | [18] | [16] | [11] | [12] | [1] | [2]

CC(=O)S[C@@H]1CC2=CC(=O)CC[C@]2(C)[C@H]2CC[C@@]3(C)[C@@H](CC[C@@]34CCC(=O)O4)[C@H]12
inactive: [17] | [13] | [4] | [5] | [6] | [8] | [9] | [10] | [16] | [11] | [12]
active: [3] 74 µM

O=C(Nc1ccc([N+](=O)[O-])cc1Cl)c1cc(Cl)ccc1O
active: [1] 0.111 µM
inactive: [2]

COC(=O)c1ccccc1C(=O)O
inactive: [19] | [20]

CCOC(=O)C(C)Oc1ccc(Oc2nc3ccc(Cl)cc3o2)cc1 (stereo unspecified)
inactive: [1] | [2]

CCCCOC(=O)[C@@H](C)Oc1ccc(Oc2ccc(C(F)(F)F)cn2)cc1
inactive: [1] | [2]

CC(=O)[C@H]1CC[C@H]2[C@@H]3CCC4=CC(=O)CC[C@]4(C)[C@H]3CC[C@]12C
active: [1] 84.4 µM | [2] 9.92 µM

CCOC(=O)C(C)Oc1ccc(Oc2cnc3cc(Cl)ccc3n2)cc1 (stereo unspecified)
inactive: [1] | [2]

c1ccc(Nc2ccccc2)cc1
inactive: [1] | [2]

CCOC(=O)COc1cc(-n2ncc(C(F)(F)F)c(C)c2=O)c(F)cc1Cl
inactive: [1] | [2]

C=CCOC(Cn1ccnc1)c1ccc(Cl)cc1Cl (stereo unspecified)
active: [5] 82.2 µM
inactive: [3] | [4] | [7] | [9] | [10] | [16] | [1] | [2]

Cc1nn(C)c(Oc2ccccc2)c1C=NOCc1ccc(C(=O)OC(C)(C)C)cc1
inactive: [1] | [2]

CCCCC(CC)COC(=O)c1ccccc1C(=O)O (stereo unspecified)
inactive: [15] | [9] | [11] | [19] | [20]
active: [3] 48.9 µM | [4] 33.2 µM | [7] 59.8 µM
